A short description of experiment [1]: NCI Yeast Anticancer Drug Screen. Data for the rad50 strain (AID 155).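 Further: 0% = growth of vehicle-only cultures of the same strain.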 The settings on record: S. cerevisiae rad50 strain growth inhibition, active compounds read high. In a few lines:
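DNA repair mutant yeast, compound exposure, growth read-out; inhibition is taken relative to vehicle.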

Experiment [2] is described as follows: NCI Yeast Anticancer Drug Screen. Data for the mec2-1 strain (AID 157). The settings on record: S. cerevisiae mec2-1 strain, active compounds read high. In a few lines: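 Cells of the genetically defined mec2-1 yeast strain are incubated with test compound. Inhibition of growth is calculated against vehicle-treated controls.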
The nature of experiment [3]: NCI Yeast Anticancer Drug Screen. Data for the sgs1 mgt1 strain (AID 161).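 Further: 0% = growth of cultures given vehicle only.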 The note with it: S. cerevisiae sgs1 mgt1 strain, active compounds read high. In outline: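 Genetically altered yeast, compound exposure, growth inhibition relative to vehicle.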
Experiment [4] in a line: NCI Yeast Anticancer Drug Screen. Data for the cln2 rad14 strain (AID 165).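 Further: 0% = growth equal to vehicle treated cultures.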 The settings on record: S. cerevisiae cln2 rad14 strain, active compounds read high. In a few lines:
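The screen exposed genetically defined yeast (cln2 rad14) to test compounds and scored growth inhibition relative to vehicle-treated controls.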

Experiment [5] is described as follows: NCI Yeast Anticancer Drug Screen. Data for the bub3 strain (AID 167). The settings on record: S. cerevisiae bub3 mutant strain, active compounds read high. In a few lines: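 In this screen, a yeast mutant lacking normal mitotic checkpoint function is challenged with compound. Relative growth versus vehicle gives the inhibition value.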
The nature of experiment [6]: NCI Yeast Anticancer Drug Screen. Data for the mlh1 rad18 strain (AID 175). The settings on record: S. cerevisiae mlh1 rad18 strain growth inhibition, active compounds read high. In a few lines:
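Compound-treated yeast growth, normalised to vehicle controls. Strain bears defined DNA repair mutations.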

[7] abbreviates: at 5.0 µM (retest, dose inferred, filed as 0.5).
[8] abbreviates: at 50.0 µM (retest, dose inferred, filed as 5.0).

Structures are written as SMILES. About 79,000 compounds went through this panel and 15% of them were active in at least one assay; those are over-represented in the sample as a whole. Unmarked numbers belong to inactive results. The source made the active and inactive calls. No stated cut-off is given here; in the data, active means growth inhibition above about 70%; inactive means the rest.

Regarding `CC(C)SC(=S)Nc1ccc(Cl)c([N+](=O)[O-])c1`, the growth inhibition is 25% in experiment [1] (setting [7]); 99% (active) in experiment [1] (setting [8]); 99.3% (active) in experiment [1] (at 50.0 µM); 15% in experiment [2] (setting [7]); 99% (active) in experiment [2] (setting [8]); 99.6% (active) in experiment [2] (at 50.0 µM). Moreover, the growth inhibition in experiment [3] (setting [7]) was 18%; in experiment [3] (setting [8]), 100% (active); in experiment [3] (at 50.0 µM) it was 99.5% (active); in experiment [4] (setting [7]), 2%; in experiment [4] (setting [8]), 99% (active); in experiment [4] (at 50.0 µM), 99.2% (active). Besides, the growth inhibition in experiment [5] (setting [7]) was 12%; in experiment [5] (setting [8]) it was 99% (active); in experiment [5] (at 50.0 µM) it was 99.5% (active); in experiment [6] (setting [7]) it was 30%; in experiment [6] (setting [8]), 99% (active); in experiment [6] (at 50.0 µM), 99.4% (active).
For `CN1C(=O)C23SSC1(C)C(=O)N2c1ccccc1C3(C)C` (configuration not stated), the growth inhibition in experiment [1] (setting [7]) is 97% (active); in experiment [1] (setting [8]), 99% (active); in experiment [1] (at 50.0 µM) it was 99% (active); in experiment [2] (setting [7]), 98% (active); in experiment [2] (setting [8]), 96% (active); in experiment [2] (at 50.0 µM), 99.6% (active). Also, the growth inhibition was 99% (active) in experiment [3] (setting [7]); 100% (active) in experiment [3] (setting [8]); 98% (active) in experiment [3] (at 50.0 µM); 98% (active) in experiment [4] (setting [7]); 99% (active) in experiment [4] (setting [8]); 99.3% (active) in experiment [4] (at 50.0 µM). The growth inhibition in experiment [5] (setting [7]) is 98% (active); in experiment [5] (setting [8]), 99% (active); in experiment [5] (at 50.0 µM) it was 99.2% (active); in experiment [6] (setting [7]) it was 99% (active); in experiment [6] (setting [8]) it was 99% (active); in experiment [6] (at 50.0 µM), 99.3% (active).
As for `CCOC(=O)C(Cl)C(Cl)C(=O)OCC` (configuration not stated), the growth inhibition in experiment [1] (setting [7]) is 12%; in experiment [1] (setting [8]), 98% (active); in experiment [1] (at 50.0 µM) it was 98.8% (active); in experiment [2] (setting [7]), 6%; in experiment [2] (setting [8]), 98% (active); in experiment [2] (at 50.0 µM) it was 99% (active). Also, the growth inhibition is 2% in experiment [3] (setting [7]); 99% (active) in experiment [3] (setting [8]); 99.5% (active) in experiment [3] (at 50.0 µM); 6% in experiment [4] (setting [7]); 98% (active) in experiment [4] (setting [8]); 98.4% (active) in experiment [4] (at 50.0 µM). The growth inhibition was 22% in experiment [5] (setting [7]); 98% (active) in experiment [5] (setting [8]); 99% (active) in experiment [5] (at 50.0 µM); 12% in experiment [6] (setting [7]); 99% (active) in experiment [6] (setting [8]); 99% (active) in experiment [6] (at 50.0 µM).
Regarding `CCCCCOC(=O)c1ccc(O)cc1`, the growth inhibition was -3% in experiment [1] (setting [7]); 98% (active) in experiment [1] (setting [8]); -3.65% in experiment [1] (at 50.0 µM); 7% in experiment [2] (setting [7]); 100% (active) in experiment [2] (setting [8]); 36% in experiment [2] (at 50.0 µM). Moreover, the growth inhibition in experiment [3] (setting [7]) was 2%; in experiment [3] (setting [8]), 99% (active); in experiment [3] (at 50.0 µM), 51.2%; in experiment [4] (setting [7]), -9%; in experiment [4] (setting [8]), 97% (active); in experiment [4] (at 50.0 µM) it was 13.1%. The growth inhibition in experiment [5] (setting [7]) is 32%; in experiment [5] (setting [8]) it was 99% (active); in experiment [5] (at 50.0 µM), 88.9% (active); in experiment [6] (setting [7]) it was 3%; in experiment [6] (setting [8]), 99% (active); in experiment [6] (at 50.0 µM), 15.4%.
Regarding `OCC(O)Cc1c(Cl)c(Cl)c(Oc2c(Cl)c(Cl)c(CC(O)CO)c(Cl)c2Cl)c(Cl)c1Cl` (configuration not stated), the growth inhibition is 5% in experiment [1] (setting [7]); 7% in experiment [1] (setting [8]); 11.3% in experiment [1] (at 50.0 µM); 5% in experiment [2] (setting [7]); 10% in experiment [2] (setting [8]); 14.6% in experiment [2] (at 50.0 µM). For the same compound, the growth inhibition in experiment [3] (setting [7]) is 18%; in experiment [3] (setting [8]), 16%; in experiment [3] (at 50.0 µM) it was 4.95%; in experiment [4] (setting [7]), -9%; in experiment [4] (setting [8]), -9%; in experiment [4] (at 50.0 µM), -8.05%. In addition, the growth inhibition in experiment [5] (setting [7]) is -1%; in experiment [5] (setting [8]), 11%; in experiment [5] (at 50.0 µM), 64.7%; in experiment [6] (setting [7]) it was -1%; in experiment [6] (setting [8]), 1%; in experiment [6] (at 50.0 µM), 8.75%.
On to `CC(Cl)C(=O)Nc1cc2ccccc2oc1=O` (configuration not stated), for which the growth inhibition in experiment [1] (setting [7]) is -7%; in experiment [1] (setting [8]) it was 9%; in experiment [1] (at 50.0 µM), 10.7%; in experiment [2] (setting [7]), -3%; in experiment [2] (setting [8]), 7%; in experiment [2] (at 50.0 µM), 6.15%. In addition, the growth inhibition was 6% in experiment [3] (setting [7]); 4% in experiment [3] (setting [8]); 9.2% in experiment [3] (at 50.0 µM); 10% in experiment [4] (setting [7]); -1% in experiment [4] (setting [8]); 0.35% in experiment [4] (at 50.0 µM). The growth inhibition in experiment [5] (setting [7]) is -5%; in experiment [5] (setting [8]), -2%; in experiment [5] (at 50.0 µM), 2.45%; in experiment [6] (setting [7]), -21%; in experiment [6] (setting [8]), -3%; in experiment [6] (at 50.0 µM), -11.2%.
On to `Clc1ccc2c(NC3CCC(N4CCCCC4)CC3)ccnc2c1` (configuration not stated), for which the growth inhibition in experiment [1] (setting [7]) is 99% (active); in experiment [1] (setting [8]) it was 97% (active); in experiment [1] (at 50.0 µM), -13.2%; in experiment [2] (setting [7]), 90% (active); in experiment [2] (setting [8]), 97% (active); in experiment [2] (at 50.0 µM) it was -25.6%. Also, the growth inhibition was 93% (active) in experiment [3] (setting [7]); 98% (active) in experiment [3] (setting [8]); -24.1% in experiment [3] (at 50.0 µM); 76% (active) in experiment [4] (setting [7]); 97% (active) in experiment [4] (setting [8]); 27.1% in experiment [4] (at 50.0 µM). The growth inhibition was 94% (active) in experiment [5] (setting [7]); 97% (active) in experiment [5] (setting [8]); -79.4% in experiment [5] (at 50.0 µM); 98% (active) in experiment [6] (setting [7]); 97% (active) in experiment [6] (setting [8]); -16% in experiment [6] (at 50.0 µM).
As for `N#CC(C#N)=Cc1ccc(Oc2ccccc2)cc1`, the growth inhibition was 2% in experiment [1] (setting [7]); 31% in experiment [1] (setting [8]); 88.2% (active) in experiment [1] (at 50.0 µM); -21% in experiment [2] (setting [7]); 54% in experiment [2] (setting [8]); 82.1% (active) in experiment [2] (at 50.0 µM). The growth inhibition in experiment [3] (setting [7]) was 13%; in experiment [3] (setting [8]), 56%; in experiment [3] (at 50.0 µM), 58.9%; in experiment [4] (setting [7]), 25%; in experiment [4] (setting [8]), 62%; in experiment [4] (at 50.0 µM), 66.3%. Besides, the growth inhibition in experiment [5] (setting [7]) is -6%; in experiment [5] (setting [8]), 90% (active); in experiment [5] (at 50.0 µM) it was 83.7% (active); in experiment [6] (setting [7]) it was 2%; in experiment [6] (setting [8]) it was 77% (active); in experiment [6] (at 50.0 µM) it was 73.9% (active).
As to `O=C(Cc1nc2ccccc2s1)Nc1ccc2ccccc2c1`, the growth inhibition in experiment [1] (setting [7]) is -8%; in experiment [1] (setting [8]) it was 99% (active); in experiment [1] (at 50.0 µM), 98% (active); in experiment [2] (setting [7]) it was 18%; in experiment [2] (setting [8]) it was 99% (active); in experiment [2] (at 50.0 µM), 98.5% (active). The growth inhibition in experiment [3] (setting [7]) is 31%; in experiment [3] (setting [8]), 99% (active); in experiment [3] (at 50.0 µM) it was 97.8% (active); in experiment [4] (setting [7]) it was -1%; in experiment [4] (setting [8]), 99% (active); in experiment [4] (at 50.0 µM), 95.3% (active). Moreover, the growth inhibition is 12% in experiment [5] (setting [7]); 99% (active) in experiment [5] (setting [8]); 97.8% (active) in experiment [5] (at 50.0 µM); 13% in experiment [6] (setting [7]); 99% (active) in experiment [6] (setting [8]); 97.8% (active) in experiment [6] (at 50.0 µM).

Source of the values: PubChem BioAssay (NCI).
